Results filed as inconclusive are left out. Active and inactive are the calls of the source. Unless noted, the call rests on the fitted dose curve; in most records, active means well fitted curve in the direction sought with a large enough effect in the repeat runs; inconclusive means weak or mixed curves; inactive means no such curve, though single readings can be large; an effect the other way counts as inactive or inconclusive.

A short description of assay [1]: qHTS assay to test for compound auto fluorescence at 535 nm (green) in HEK293 cells (AID 720680). (In qHTS, concentration-response curves come from the screen itself.)
A short description of assay [2]: qHTS assay to test for compound auto fluorescence at 460 nm (blue) in HEK293 cell free culture (AID 720681). In a few lines: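 Blue fluorescence (Ex 405/Em 460 nm, triamterene-equivalent) was read immediately after pin transfer of compound or DMSO into medium (DMEM, 10% FBS) without cells.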
Assay [3] is described as follows: qHTS assay to test for compound auto fluorescence at 535 nm (green) in HEK293 cell free culture (AID 720682). In a few lines:
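Read-out: 485/535 nm fluorescence intensity, calibrated against fluorescein. Medium only (DMEM + 10% FBS, no cells); test compound or DMSO vehicle added by pintool before plate reading.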

The nature of assay [4]: qHTS assay to test for compound auto fluorescence at 590 nm (red) in HEK293 cell free culture (AID 720683). In a few lines: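 Red-channel autofluorescence of compounds in culture medium (DMEM, 10% FBS), no cells, measured at 540/590 nm. Rose Bengal sodium is the reference fluorophore for equivalence.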
Assay [5] can be described thus: qHTS assay to test for compound auto fluorescence at 590 nm (red) in HepG2 cell free culture (AID 720684). In a few lines: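 Plate contents were MEM with 10% FBS plus test compound or DMSO, no cells. Fluorescence was recorded with 540 nm excitation and 590 nm emission.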
Assay [6] can be described thus: qHTS assay to test for compound auto fluorescence at 460 nm (blue) in HepG2 cell free culture (AID 720685). In a few lines: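 Compound (23 nL) or DMSO pinned into cell-free MEM with 10% FBS; blue fluorescence read at 405/460 nm excitation/emission, expressed as auto-fluorescence equivalency to triamterene.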
A short description of assay [7]: qHTS assay to test for compound auto fluorescence at 535 nm (green) in HepG2 cell free culture (AID 720686).
The nature of assay [8]: qHTS assay to test for compound auto fluorescence at 460 nm (blue) in HepG2 cells (AID 720687). An outline of the steps: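 Blue-channel autofluorescence (Ex/Em 405/460 nm, triamterene-equivalent) was measured after 1 hr compound exposure at 37 C, 5% CO2. Cells were HepG2, plated overnight at 37 C in MEM plus 10% FBS.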
For assay [9], the target named is Glucocorticoid receptor (Homo sapiens) (UniProt P04150). Nature of the assay: qHTS assay to identify small molecule agonists of the glucocorticoid receptor (GR) signaling pathway (AID 720691; active means well fitted activation curve with a large enough effect in the signal ratio in the repeat runs, not every such curve was filed as active; the % refers to the signal ratio; further: potency means the concentration at half of the fitted maximal effect). An outline of the steps: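 GR-bla HeLa cells carrying a GRE-driven beta-lactamase reporter, exposed to compounds for 18 h at 37 C. Reporter activation read as fluorescence after 2 h with LiveBLAzer B/G FRET substrate at room temperature.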
Sequence of Glucocorticoid receptor (Homo sapiens) (P04150 whole entry, looked up): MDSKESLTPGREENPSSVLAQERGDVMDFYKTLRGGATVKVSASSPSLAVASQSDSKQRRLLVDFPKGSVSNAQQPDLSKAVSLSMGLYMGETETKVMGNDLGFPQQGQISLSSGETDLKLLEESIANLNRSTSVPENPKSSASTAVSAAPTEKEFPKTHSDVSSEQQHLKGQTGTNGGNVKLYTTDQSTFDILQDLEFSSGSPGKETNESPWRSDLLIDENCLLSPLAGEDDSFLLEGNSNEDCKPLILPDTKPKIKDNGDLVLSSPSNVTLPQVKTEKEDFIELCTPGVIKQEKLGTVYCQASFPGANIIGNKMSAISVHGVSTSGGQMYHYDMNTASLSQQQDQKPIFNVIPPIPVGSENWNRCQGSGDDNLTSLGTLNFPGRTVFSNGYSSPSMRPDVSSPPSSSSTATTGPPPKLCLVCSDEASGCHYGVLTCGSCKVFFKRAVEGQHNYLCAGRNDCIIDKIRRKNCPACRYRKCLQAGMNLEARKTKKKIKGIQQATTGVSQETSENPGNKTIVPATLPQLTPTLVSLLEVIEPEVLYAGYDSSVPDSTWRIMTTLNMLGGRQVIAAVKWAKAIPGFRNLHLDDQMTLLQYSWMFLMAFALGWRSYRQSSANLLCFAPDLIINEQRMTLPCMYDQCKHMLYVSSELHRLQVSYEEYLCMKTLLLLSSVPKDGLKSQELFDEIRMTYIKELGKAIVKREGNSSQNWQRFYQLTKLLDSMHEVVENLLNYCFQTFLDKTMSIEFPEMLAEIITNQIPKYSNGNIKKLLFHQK

For assay [10] the target is unchanged. Description: qHTS assay to identify small molecule antagonists of the glucocorticoid receptor (GR) signaling pathway (AID 720692; active means well fitted inhibition curve with a large enough effect in the signal ratio in the repeat runs, not every such curve was filed as active; the % refers to the signal ratio). An outline of the steps:
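GR-bla HeLa cells carrying a GRE-driven beta-lactamase reporter received compound after 4 h plating, then dexamethasone (5 nM final). After 18 h at 37C, the FRET substrate was loaded for 2 h at room temperature and fluorescence read.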

Assay [11] can be described thus: qHTS assay to identify small molecule antagonists of the glucocorticoid receptor (GR) signaling pathway - cell viability counter screen (AID 720693). Further: nearly all actives have a fitted effect of over 55% in size.
Assay [12] in a line: qHTS assay for identifying genotoxic compounds that show differential cytotoxicity against isogenic chicken DT40 cell lines with known DNA damage response pathways - Rev3 mutant cell line (AID 743014). Further: nearly all actives have a fitted effect of over 55% in size. Further: potency means the concentration at half of the fitted maximal effect.
Assay [13] is described as follows: qHTS assay for identifying genotoxic compounds that show differential cytotoxicity against isogenic chicken DT40 cell lines with known DNA damage response pathways - Rad54/Ku70 mutant cell line (AID 743015). Further: nearly all actives have a fitted effect of over 60% in size.
Assay [14] is described as follows: qHTS assay to identify small molecule antagonists of the androgen receptor (AR) signaling pathway - cell viability counter screen (AID 743033; further: nearly all actives have a fitted effect of over 45% in size).
The nature of assay [15]: qHTS assay to identify small molecule antagonists of the androgen receptor (AR) signaling pathway using the MDA cell line - cell viability counter screen (AID 743041; further: nearly all actives have a fitted effect of over 45% in size). In a few lines:
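R1881-driven MDA-kb2 AR-luc cells, 3,000/well, were dosed with library compounds for 16 h; cell health came from CellTiter-Fluor fluorescence in the reporter wells.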

A short description of assay [16]: qHTS assay for identifying genotoxic compounds that show differential cytotoxicity against isogenic chicken DT40 cell lines with known DNA damage response pathways - wild type cell line (AID 743012). Further: nearly all actives have a fitted effect of over 60% in size. In a few lines:
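Wild-type DT40 cells (300/well) exposed to compounds for 40 hours at 37 C/5% CO2. Viability read by CellTiter-Glo luminescence after 30 min at room temperature.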

The target in assay [17] is Androgen receptor (Homo sapiens) (UniProt P10275). Description: qHTS assay to identify small molecule antagonists of the androgen receptor (AR) signaling pathway (AID 743035; active means well fitted inhibition curve with a large enough effect in the signal ratio in the repeat runs, not every such curve was filed as active; the % refers to the signal ratio). An outline of the steps: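 HEK293 cells stably carrying UAS-beta-lactamase reporter, 2,000/well, given compounds plus R1881 agonist and incubated 16 h at 37C. LiveBLAzer B/G FRET substrate then added for 2 h at room temperature before fluorescence reading.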
Sequence of Androgen receptor (Homo sapiens) (P10275 whole entry, looked up): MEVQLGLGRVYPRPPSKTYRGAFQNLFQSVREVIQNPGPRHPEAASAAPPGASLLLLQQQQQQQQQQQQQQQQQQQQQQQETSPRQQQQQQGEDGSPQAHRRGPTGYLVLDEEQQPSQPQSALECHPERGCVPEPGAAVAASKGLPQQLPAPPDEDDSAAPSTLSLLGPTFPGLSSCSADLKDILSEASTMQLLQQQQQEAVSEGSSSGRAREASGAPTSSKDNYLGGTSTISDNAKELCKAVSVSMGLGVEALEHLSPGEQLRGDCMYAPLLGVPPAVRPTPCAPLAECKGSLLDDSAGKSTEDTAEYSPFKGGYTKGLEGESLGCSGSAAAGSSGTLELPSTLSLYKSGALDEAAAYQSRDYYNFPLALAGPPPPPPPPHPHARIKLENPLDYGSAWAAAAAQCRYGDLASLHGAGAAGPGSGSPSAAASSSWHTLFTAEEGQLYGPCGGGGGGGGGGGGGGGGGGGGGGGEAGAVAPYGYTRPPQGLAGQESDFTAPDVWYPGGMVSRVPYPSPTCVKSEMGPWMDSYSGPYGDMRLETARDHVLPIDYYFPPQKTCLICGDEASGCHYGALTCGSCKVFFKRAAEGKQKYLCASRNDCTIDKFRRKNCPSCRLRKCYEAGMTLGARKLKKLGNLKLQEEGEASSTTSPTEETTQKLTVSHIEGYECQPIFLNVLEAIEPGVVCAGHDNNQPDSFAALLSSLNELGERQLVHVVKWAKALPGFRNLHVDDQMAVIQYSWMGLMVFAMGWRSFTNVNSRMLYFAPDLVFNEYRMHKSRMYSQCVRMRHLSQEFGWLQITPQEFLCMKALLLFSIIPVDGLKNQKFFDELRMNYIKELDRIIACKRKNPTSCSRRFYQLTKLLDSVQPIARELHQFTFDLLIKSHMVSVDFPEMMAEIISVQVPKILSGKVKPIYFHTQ

Assay [18] has the same target. Description: qHTS assay to identify small molecule agonists of the androgen receptor (AR) signaling pathway (AID 743036; active means well fitted activation curve with a large enough effect in the signal ratio in the repeat runs, with a control signal flat, not every such curve was filed as active; the % refers to the signal ratio). In a few lines: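 HEK293 cells stably carrying a UAS-driven beta-lactamase reporter (GeneBLAzer AR-UAS-bla-GripTite) were plated at 2,000 cells/well, rested 4 h at 37C, then exposed to compounds in DMSO for 16 h. LiveBLAzer B/G FRET substrate was added for 2 h at room temperature; fluorescence read.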

The target is the same in assay [19]. Nature of the assay: qHTS assay to identify small molecule agonists of the androgen receptor (AR) signaling pathway using the MDA cell line (AID 743040; further: nearly all actives have a fitted effect of over 20% in size; further: potency means the concentration at half of the fitted maximal effect). In a few lines: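 After a 5 h incubation at 37C and 0% CO2, MDA-kb2 reporter cells were dosed with compounds in DMSO and kept 16 h under the same conditions. Luciferase activity was then read as luminescence with ONE-Glo.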

Assay [20] has the same target. Nature of the assay: qHTS assay to identify small molecule antagonists of the androgen receptor (AR) signaling pathway using the MDA cell line (AID 743042; further: nearly all actives have a fitted effect of over 55% in size). An outline of the steps: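 Antagonist mode: compounds plus R1881 agonist added to MDA-kb2 AR-luc cells, incubated 16 h at 37C. Luciferase reporter luminescence quantified, with multiplexed CellTiter-Fluor readout for cell viability.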

With `C1CN(CCOCCN2CCOCC2)CCO1`, the result in [1], in assay [2], in assay [3], in [4], in assay [5] and in assay [6] was inactive. The compound was called inactive in assay [7], in assay [8] and in [11]. The Potency entry in [9], in assay [10], in assay [12], in assay [13], in [14] and in assay [15] was “inactive” throughout.
In the case of `Cc1[nH]c(=O)c(C#N)cc1-c1ccc2nccn2c1`, the compound was classed as inactive in assay [1], in [2], in [3], in assay [4], in [5] and in assay [6]. Also, the outcome in [7], in [8] and in assay [11] was inactive. Further, the Potency result in assay [9], in assay [10], in assay [16], in [13] and in [14] was “inactive” throughout.
On to `Nc1c2c(nc3ccccc13)CCCC2O` (stereo unspecified), for which the call in [1], in assay [2], in assay [3], in assay [4], in assay [5] and in assay [6] was inactive. In addition, the compound was classed as inactive in assay [7], in assay [8] and in assay [11]. The Potency result in assay [9], in assay [10], in assay [16], in assay [12], in assay [14] and in [15] was “inactive” in each case.
As for `CCCCCOC(=O)CCCCC`, the compound was called inactive in assay [1], in assay [2], in [3], in assay [4], in [5] and in assay [6]. The call in assay [7], in assay [8] and in assay [11] was inactive. In addition, the Potency result in assay [9], in [16], in assay [12], in assay [13], in assay [14] and in assay [15] was “inactive” each time.
On to `CO[Si](CCCOCC1CO1)(OC)OC` (stereo unspecified), for which the compound was called inactive in assay [1], in [2], in [3], in assay [4], in [5] and in [6]. Moreover, the compound was called inactive in assay [7], in assay [8] and in [11]. Besides, the Potency entry in assay [9], in assay [10], in assay [16], in [14] and in assay [15] was “inactive” in each case. Besides, the Potency in assay [12] was 38.6 µM (active).
Consider `Cc1ccc(Cl)cc1Cl`, for which the compound was called inactive in assay [1], in [2], in [3], in assay [4], in [5] and in [6]. Besides, the outcome in assay [7], in assay [8] and in assay [11] was inactive. Also, the Potency result in assay [9], in assay [10], in [16], in assay [12], in assay [14] and in assay [15] was “inactive” in each case.
With `O=C1CC2CC1C1CCCC21` (stereo unspecified), the result in [1], in [2], in assay [3], in assay [4], in assay [5] and in assay [6] was inactive. For the same compound, the compound was called inactive in assay [7], in [8], in [11], in [17] and in assay [18]. The Potency in assay [9] is 54.9 µM (active); in assay [19], 54.5 µM (active). Further, the Potency entry in [10], in [16], in assay [12], in assay [14], in assay [15] and in assay [20] was “inactive” throughout.
In the case of `CCOC(=O)C(=O)OCC`, the result in assay [1], in [2], in assay [3], in [4], in [5] and in assay [6] was inactive. The compound was called inactive in assay [7], in assay [8] and in [11]. Besides, the Potency result in assay [9], in assay [10], in assay [16], in [14] and in [15] was “inactive” in each case.
Turning to `C=C(C)C(=O)OCCCCCCCC(C)C`, the compound was called inactive in [1], in [2], in assay [3], in assay [4], in [5] and in assay [6]. In addition, the compound was classed as inactive in [7], in assay [8], in assay [11], in [17] and in assay [18]. In addition, the Potency entry in assay [9], in assay [16], in [12], in assay [13], in assay [14] and in assay [19] was “inactive” throughout. In addition, the Potency result in assay [15] and in assay [20] was “inactive” in each case.

These data come from PubChem BioAssay (Tox21).
